We go through 20 molecules from PubChem BioAssay (Tox21).

Results filed as inconclusive are left out. A call without a number means that no potency is given here. Values without a mark were called inactive. The source made the active and inactive calls. Calls come from the whole dose curve; as a rule, active = well fitted cell-killing curve with a large enough effect in the repeat runs; inconclusive = weak or mixed curves, or effect the other way; inactive = no such curve, though single readings can be large or run the other way.

The assay can be described thus: qHTS assay to identify small molecule antagonists of the retinoid-related orphan receptor gamma (ROR-gamma) signaling pathway - cell viability counter screen (AID 1159520). Note: nearly all actives have a fitted effect of over 50% in size. The settings on record: Tet-on RORgamma CHO cells viability, ATP luminescence, 16 h; series mostly up to 92.4 µM. Summed up: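 Tet-on ROR gamma CHO cells (1,000/well) were plated 4 hr, given compounds in DMSO for 2 hr at 37 C, then induced with 1 uM final doxycycline for 16 hr. Viability was read as ATP by CellTiter-Glo luminescence after 30 min.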
For orientation: In qHTS, concentration-response curves come from the screen itself.
In the case of `CCC(=O)O[C@]1(C(=O)CCl)[C@@H](C)C[C@H]2[C@@H]3CCC4=CC(=O)C=C[C@]4(C)[C@@]3(F)[C@@H](O)C[C@@]21C`, the Potency result is “inactive”. On the same count and under the same terms, then `CCC(C)O` (stereo not given), with “inactive”; and `Cc1cc(C(=O)O)ccc1[N+](=O)[O-]`, with “inactive”; and `COC(C)(C)CCO`, with “inactive”.

On to `CCCCC(=O)OCC(=O)[C@H]1[C@H](C)C[C@H]2[C@@H]3C[C@H](F)C4=CC(=O)C=C[C@]4(C)[C@@]3(F)[C@@H](O)C[C@@]21C`, for which the Potency result was “inactive”. In the case of `CCCCCCCCCOS(=O)(=O)O`, the Potency result was “inactive”.

In the case of `N=c1ccn2c(n1)O[C@H]1[C@H](O)[C@@H](CO)O[C@H]12`, the Potency entry is “inactive”. As to `C[C@H](CCC(=O)O)[C@H]1CC[C@H]2[C@@H]3CC[C@@H]4C[C@H](O)CC[C@]4(C)[C@H]3C[C@H](O)[C@]12C`, the Potency result was “inactive”.

Consider `CNCCCCOc1ccccc1Cc1ccccc1`, for which the Potency result was “inactive”. Still for that read-out and setting: then `CC1=CC=C(C(C)C)CC1`, with “inactive”. In the case of `O=C(O)c1ccc(S(=O)(=O)O)cc1C(=O)O`, the Potency result is “inactive”. With `c1cc(CCCc2ccncc2)ccn1`, the Potency entry is “inactive”. On the same count and under the same terms, then `Cc1ccc(C(C)OC(=O)C2(C)CCC(C(=O)O)C2(C)C)cc1` (stereo not given), with “inactive”; and `CCOc1ccc(O)cc1`, with “inactive”.

Regarding `Nc1cccc([N+](=O)[O-])c1`, the Potency result was “inactive”. On the same count and under the same terms, then `C[N+](C)(C)CCOC(=O)CCC(=O)OCC[N+](C)(C)C`, with “inactive”. Still for that read-out and setting: the same measure for `CC1(c2ccccc2)OC(C(=O)O)=CC1=O` (stereo not given): “inactive”; for `CCCCC(CC)COC(=O)CCCCCCCCC(=O)OCC(CC)CCCC` (stereo not given): “inactive”.

As to `CCOC(=O)COC(=O)c1cc(Oc2ccc(C(F)(F)F)cc2Cl)ccc1[N+](=O)[O-]`, the Potency result was “inactive”. As for `CC(CSC(=O)c1ccccc1)C(=O)N1C[C@@H](Sc2ccccc2)C[C@H]1C(=O)O` (stereo not given in full), the activity, negative = cytotoxicity was 3.47% [at 19 µM].
